This is part of a sample that, as a whole, favours compounds with a hit. Of some 83,000 tested, about 20% had one in any assay.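 Plates (96-well) were seeded with cells, treated with compound at one concentration, and incubated for 48 hours before percent growth was determined.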 Unmarked numbers belong to inactive results. The source made the active and inactive calls. How the source made its calls: active means growth percent below 10; inactive means the rest.

One assay concerns A498 renal. The assay can be described thus: NCI-60 one-dose screen, 48 h (100 = growth as untreated, 0 = no growth, -100 = all killed). Conditions: 10 µM unless noted.
As for `Cc1ccc(/C=N/Nc2nc(Nc3ccccc3)nc(Nc3ccc(S(N)(=O)=O)cc3)n2)cc1`, the growth was 54.7%. Same read-out and setting: the same measure for `Cc1ccc(S(=O)(=O)NCCCNc2nc(Nc3ccc(N4CCN(C)CC4)cc3)nc3ccsc23)cc1`: 56.2%; for `CC(C)=CCC[C@](C)(O)[C@H]1CC[C@]2(C)[C@@H]1CC[C@@H]1[C@@]3(C)CC[C@H](N)C(C)(C)[C@@H]3CC[C@]12C`: 106%; for `NNc1nnc2nc(Nc3ccccc3)nc(Nc3ccc(S(N)(=O)=O)cc3)n12`: 102%.

Another assay has as its system CCRF-CEM leukemia. Described as above. The settings on record: 10 µM unless noted.
As for `COCCOc1ccc2ncc(C#Cc3cncc(C(=O)Nc4ccc(CN5CCN(C)CC5)c(C(F)(F)F)c4)c3)n2n1`, the growth is 11.7%. Consider `CCOC(=O)c1c(N)c(C#N)cn1Cc1ccc(Cl)cc1Cl`, for which the growth was 84.6%. Still for that read-out and setting: the value for `Cc1ccc(Nc2nc(SC(C)C)nc(-c3ccccc3)c2C#N)cc1` was 81.7%; that for `O=C(CSc1nc2ccccc2c(=O)n1-c1ccc(Cl)c(Cl)c1)Nc1ccc(S(=O)(=O)Nc2ccc(Cl)nn2)cc1` was 97%. With `N#Cc1cnc2ccc(-c3cnc4n[nH]nc4c3)cc2c1N1CCc2cc(F)c(Cl)cc21`, the growth was 10.6%.

With `CNC(=O)Nc1ccc(Nc2cc(-c3ccc(-n4cccn4)cc3)[nH]n2)c(C)c1`, the growth is 93.1%. Still for that read-out and setting: the value for `CN1CCN(Cc2ccc(NC(=O)c3cncc(C#Cc4cnc5ccc(N)nn45)c3)cc2C(F)(F)F)CC1` was 11.8%; that for `Cc1cc(=O)oc2cc(OCCCOc3ccc(/C=C/C(=O)Nc4ccc(Br)cc4)cc3)ccc12` was 83.6%; that for `C/C(CC1(O)C(=O)Nc2ccccc21)=N\O` (centres undefined) was 99.7%.

As to `Cc1ccc2c(n1)C(=O)C(Cl)=C(Nc1ccccc1C(=O)OC(C)(C)C)C2=O`, the growth is -27.1% (active). Same read-out and setting: the value for `COc1ccc(/C=N\NC(=O)c2cnn(CC(O)c3ccccc3)c2N)cc1OCc1ccc(Cl)cc1` (centres undefined) was 72.6%; that for `NC(N)=NS(=O)(=O)c1ccc(N=Nc2c(N)nn(-c3ccc([N+](=O)[O-])cc3[N+](=O)[O-])c2N)cc1` was 97.7%. Same read-out and setting: the same measure for `COc1ccccc1Cn1cc(C#N)c(N)c1C(=O)c1ccc(Br)cc1`: 91.4%. As for `CC(=C(c1ccc(OCCN2CCCC2)cc1)c1ccc(OCCN2CCCC2)cc1)c1ccc(Cl)cc1`, the growth was -48.6% (active). For `CCN(CC)CCOc1ccc(C(=C(C)Cc2ccc(OC)cc2)c2ccc(OCCN(CC)CC)cc2)cc1`, the growth is 3.83% (active). The same measure, in the same setting: the same measure for `Fc1ccc(-c2cn3c(-c4c[nH]c5ccc(Br)cc45)csc3n2)cc1`: 70.3%.

Regarding `CC1=C(C)C(=O)C(Nc2cccc(C(=O)OC(C)(C)C)c2)=CC1=O`, the growth is 78.8%. On to `CSc1ccc(/C(=N/N=C(N)N)c2ccc(Cl)cc2)cc1`, for which the growth was 16.1%. For the compound `O=C(/C=C/Nc1ccc(S(=O)(=O)Nc2ncccn2)cc1)c1ccc(N=Cc2c(O)[nH]c3ccccc23)cc1`, the growth is 104%. The same measure, in the same setting: the same measure for `N#Cc1c(-c2cccs2)cc(-c2cnccn2)nc1SCC(=O)N/N=C/c1cccs1`: 90.6%; for `O=S(=O)(NCCCNc1nccc(-c2[nH]c(-c3ccccc3)nc2-c2ccc(F)c(O)c2)n1)c1ccccc1`: 47.9%.

For the compound `CC1(C)CC[C@]2(C(=O)NCCCCCCN(CCCN)CCCN)CC[C@]3(C)C(=CC[C@@H]4[C@@]5(C)CC[C@H](O)C(C)(C)[C@@H]5CC[C@]43C)[C@@H]2C1`, the growth was 105%.

Turning to `CCOC(=O)c1c(NCC(=O)Nc2cccc([N+](=O)[O-])c2)sc(C(C)=O)c1C`, the growth is 4.89% (active). Take `O=c1oc2ccc(-c3ccc(F)cc3F)cc2c(=O)n1-c1ccc(Br)cc1F`: the growth is 56.3%. The same measure, in the same setting: the value for `Cc1ccc2c(n1)C(=O)C(Cl)=C(Nc1cccc(C(=O)OC(C)(C)C)c1)C2=O` was 10.6%. Still for that read-out and setting: the value for `C/C(=C(\c1ccc(O)cc1)c1ccc(OCCN2CCCCCC2)cc1)c1ccc(Cl)cc1` was 3.56% (active). Consider `CC1=C(C)C(=O)C(Nc2cccc(C(F)(F)F)c2)=C(Br)C1=O`, for which the growth was -0.578% (active).

On to `CC(C)C(/C=C/c1[nH]ncc1-c1cc(Cl)ccc1O)N1CCOCC1` (centres undefined), for which the growth was 97.7%. Consider `Fc1cccc(Cl)c1/C=N/Nc1nc(N/N=C/c2c(F)cccc2Cl)nc(N2CCCCC2)n1`, for which the growth is 22.3%. On the same count and under the same terms, the same measure for `COc1ccc(C2C(C#N)=C(/N=C/c3ccc(Cl)cc3)Oc3c2sc2c(C)cccc32)cc1` (centres undefined): 18.7%; for `O=C(CCCCCCNC(=O)C(O)(O)C(F)(F)F)Nc1ccc(Cl)cc1`: 22.4%. Still for that read-out and setting: the same measure for `O=C1C(SCc2ccccc2)=C(Cl)CN1c1ccc(Cl)cc1`: 70.8%; for `Cc1ccc(-c2nc(SCC(=O)c3ccccc3)nc(Nc3ccc(S(N)(=O)=O)cc3)c2C#N)cc1`: 82%; for `O=C1C(N2CCN(c3ccccc3)CC2)=C(Cl)C(=O)c2ncccc21`: 6.08% (active). Still for that read-out and setting: the value for `C#Cc1nc(C(=O)NCCCCCCC(=O)NO)cs1` was -41.4% (active).

For the compound `C[C@H](Nc1ncnc2ccc(-c3cnc(Cl)c(NS(C)(=O)=O)c3)cc12)c1ccccc1`, the growth was 7.38% (active). Regarding `Cc1ccc(/C=N/Nc2nc(Nc3ccccc3)nc(Nc3ccc(S(N)(=O)=O)cc3)n2)cc1`, the growth was 42%. Still for that read-out and setting: the same measure for `Cc1ccc(S(=O)(=O)NCCCNc2nc(Nc3ccc(N4CCN(C)CC4)cc3)nc3ccsc23)cc1`: 18.1%; for `CC(C)=CCC[C@](C)(O)[C@H]1CC[C@]2(C)[C@@H]1CC[C@@H]1[C@@]3(C)CC[C@H](N)C(C)(C)[C@@H]3CC[C@]12C`: 0.154% (active). On the same count and under the same terms, the value for `NNc1nnc2nc(Nc3ccccc3)nc(Nc3ccc(S(N)(=O)=O)cc3)n12` was 92.5%.

These data come from PubChem BioAssay (NCI).
